Screening data as filed in PubChem.
Cruzain noTriton: blocks cruzain activity in detergent-free assay; purified cruzain, Z-FR-AMC fluorescence, no detergent; 200,000 compounds, 2.3% hits; Potency, µM, for inactives: max response, negative = inhibition, most hits filed as inhibitors; P25779;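 note: plate controls were enzyme without inhibitor for no effect and buffer without enzyme for full effect; nearly all actives have a fitted effect of over 40% in size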
Target sequence (P25779 123-467 limits assumed): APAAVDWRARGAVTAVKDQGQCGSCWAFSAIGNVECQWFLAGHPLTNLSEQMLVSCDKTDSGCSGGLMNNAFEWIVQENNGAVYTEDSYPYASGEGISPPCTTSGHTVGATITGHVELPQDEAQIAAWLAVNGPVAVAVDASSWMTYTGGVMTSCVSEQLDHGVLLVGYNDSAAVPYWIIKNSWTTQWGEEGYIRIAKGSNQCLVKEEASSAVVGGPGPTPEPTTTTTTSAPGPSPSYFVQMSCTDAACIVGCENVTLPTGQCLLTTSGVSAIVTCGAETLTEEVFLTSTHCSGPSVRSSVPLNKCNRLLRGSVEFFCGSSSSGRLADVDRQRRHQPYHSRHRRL
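Purified cruzain at 1.5 nM, pre-incubated 15 min with compound at room temperature in 100 mM sodium acetate pH 5.5, 5 mM DTT, 0.00005% Triton X-100. Reaction started with 2 uM Z-FR-AMC; AMC fluorescence increase over 60 s gives rate.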
Cruzain inh Det: cruzain (T. cruzi) inhibition with detergent. 200,000 compounds, 0.43% hits. P25779. AID 1478. purified cruzain, Z-FR-AMC fluorescence, 0.01% Triton. Potency, µM, for inactives: max response, negative = inhibition, hits mostly inhibitors;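 note: plate controls were neutral wells for no effect and buffer without enzyme for full effect; nearly all actives have a fitted effect of over 40% in size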
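In this qHTS format, compounds are incubated with 1.5 nM cruzain for 15 min at room temperature before 2 uM Z-FR-AMC is added. Release of AMC is followed at 360/450 nm, and progress is taken as the 60 s fluorescence difference.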
Giardia FBPA inh: inhibitors of Giardia lamblia fructose-1,6-bisphosphate aldolase; Potency, µM (highest dose often 59.6 µM), for the others: top-dose activity, negative = inhibition, hits mostly inhibitors; purified Giardia FBPA; A8B2U2; 290,000 compounds, 0.71% hits; AID 2451; note: nearly all actives have a fitted effect of over 55% in size
Target sequence (A8B2U2 whole entry, looked up): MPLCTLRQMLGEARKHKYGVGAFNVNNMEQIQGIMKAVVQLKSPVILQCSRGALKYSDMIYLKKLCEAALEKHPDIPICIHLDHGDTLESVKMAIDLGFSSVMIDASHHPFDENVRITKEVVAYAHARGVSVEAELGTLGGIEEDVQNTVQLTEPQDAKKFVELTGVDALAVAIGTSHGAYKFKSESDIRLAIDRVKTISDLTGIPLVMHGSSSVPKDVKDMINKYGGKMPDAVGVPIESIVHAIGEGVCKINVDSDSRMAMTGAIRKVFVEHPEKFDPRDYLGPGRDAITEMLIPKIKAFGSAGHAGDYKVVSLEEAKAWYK
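40 nM FBPA preincubated 10 min at RT with compound (up to 57.5 uM final), then substrate plus GAPDH/TPI/NAD/arsenate coupling and diaphorase/resazurin added. Fluorescence read after 20 min at RT, 525/598 nm.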
An asterisk follows results filed as active; ? = inconclusive; . = no result shown; ! = not confirmed by another sample; [ ] = another dose, or the depositor's remark. The sample as a whole holds a higher share of hits than the screen did. Calls come from the whole dose curve; as a rule, active = well fitted curve in the direction sought with a large enough effect; inconclusive = small, poorly fitted or top-dose-only effect, or another doubt; inactive = no such curve, though single readings can be large; an effect the other way counts as inactive or inconclusive. Unless noted, % is set by controls: 0 for no effect and ±100 for the full control effect; potency is the fitted concentration of half-maximal effect.

SMILES	Cruzain noTriton	Cruzain inh Det	Giardia FBPA inh
CCOC(=O)c1c(NC(=O)C2=C(C)NC(=S)NC2c2ccc(C)cc2)sc(C)c1C (stereo not given)	20µM*	-8.2%	-0.3%
Cc1cc(=O)[nH]c(N/N=C/c2c(C)nn(-c3ccccc3)c2C)n1	.	.	-4.3%
NC(=O)CSc1ncc2c(n1)-c1ccccc1N(Cc1cccc(F)c1)S2(=O)=O	-13.0%	0.8%	.
Cc1ccc2nc(SC(Cc3cc(Cl)ccc3Cl)C(=O)O)[nH]c2c1 (stereo not given)	-7.3%	-3.3%	.
CCCCN1CCC[C@H]1CNC(=O)c1cc(C#N)c2ccccc2c1OC	.	.	-5.9%
O=C(Nc1ccccc1N1CCN(C(=O)c2ccccc2)CC1)c1cc2ccccc2o1	0.159µM*	-8.1%	-7.6%
CCc1ccc(Sc2cc(C(=O)O)c3ccccc3n2)cc1	6.2%	-1.9%	.
O=C(N/N=C/c1cccc(O)c1)c1ccc(NC(=O)c2cccc([N+](=O)[O-])c2)cc1	.	.	-3.8%
NCCCC[C@H](NC(=O)[C@@H](Cc1ccccc1)NC(=O)[C@H](Cc1c[nH]c2ccccc12)NC(=O)[C@@H](CCCCN)NC(=O)[C@@H](Cc1c[nH]c2ccccc12)NC(=O)[C@@H](N)Cc1cnc[nH]1)C(N)=O	.	.	1.9%
O=C(OCC(=O)N1CCc2ccccc2C1)c1ccc(N2CCOCC2)c([N+](=O)[O-])c1	4.5%	-6.9%	-5.7%
CS(=O)(=O)Nc1cccc(-c2ccc3ncnc(N4CCNCC4)c3c2)c1	1.0%	3.4%	1.9%
CCC(=O)N(CC)C1=C(O)c2ccccc2C(=O)C1=O	3.3%	-3.1%	7.92µM*
Cc1cccc(NC(=O)c2sc3nc4c(cc3c2N)CN(C(C)C)CC4)c1	?	-5.8%	.
COC(=O)N/N=C/c1cn(CCOc2ccccc2OC)c2ccccc12	.	.	-1.7%
Cc1ccccc1C(=O)Nc1nnc(S(=O)(=O)N2CCCc3ccccc32)s1	12.8%	-0.7%	.
COCCn1c(SCc2nc3scc(-c4ccc(Cl)cc4)c3c(=O)[nH]2)nnc1-c1cccc(C)c1	25.1µM*	-6.0%	13.8%
N#C/C(=C(/O)c1ccc(Cl)cc1)c1nc2ccccc2[nH]1	.	.	5.3%
COc1ccccc1CNc1cncnc1	.	.	9.1%
COc1cc2oc(=O)cc(-c3cccc(-c4ccc(C(F)(F)F)cc4)c3)c2c(OC)c1OC	-23.7%	0.3%	-15.8%
O=C(c1ccc(F)cc1)c1ccc(N2CCCCC2)cc1	.	.	-0.2%
COc1ccc2[nH]c(=O)c(CN(Cc3cccs3)S(=O)(=O)c3cccc4nsnc34)cc2c1	31.6µM*	-0.8%	-23.8%
O=C(CCCSc1ccccc1)Nc1nc(-c2ccccn2)cs1	3.3%	-6.1%	6.4%
Cc1ccc(C(=O)c2sc(Nc3ccccc3F)c(S(=O)(=O)c3ccccc3)c2N)c(C)c1	6.31µM*	-2.6%	.
CCOC(=O)CCN1C(=O)[C@@H]2[C@H]3C(=CC[C@H]2C1=O)C(=O)[C@H]1O[C@H]1[C@H]3O	.	.	-4.6%[12.9 µM]
Cc1ccc(C(=O)c2sc(Nc3ccccc3)c(C#N)c2N)cc1	7.7%	-5.2%	-1.6%
SMILES	Cruzain noTriton	Cruzain inh Det	Giardia FBPA inh
Cc1ccc(SCC(=O)Nc2ccc(N3CCN(c4ccccc4)CC3)c(F)c2)cc1	10µM*	4.2%	0.2%
COC(=O)c1ccc(NC(=O)CSc2nnc(COc3ccc4c(c3)CCCC4)o2)cc1	10µM*	5.4%	0.5%
Cc1ccc(NC(=O)c2c(C)oc3ccc(O)c(CN4CCN(Cc5ccccc5)CC4)c23)cc1	-11.0%	-6.3%	.
CCOc1ccc(C2C(=O)N(C3CCCCC3)CC(=O)N2Cc2ccccc2OC)cc1OC (stereo not given)	27.2%	0.1%	.
O=C(Nc1nc(-c2ccccc2)c(C(=O)c2ccccc2)s1)c1ccc(S(=O)(=O)N2CCCCC2)cc1	7.94µM*	-5.5%	5.2%
CC(C)(C)c1nnc(NC(=O)c2ccc(Cl)nc2)s1	.	.	5µM*
Cc1nc(SCc2cc(=O)c3cccc(F)c3[nH]2)n[nH]1	4.7%	1.3%	.
CCCOc1ccc(CNC(=O)C2CCN(c3nc4ccccc4nc3C(F)(F)F)CC2)cc1	-7.0%	3.8%	.
COc1cc(OC)c2c(-c3cccc(-c4ccc(OC)c(F)c4)c3)cc(=O)oc2c1	31.6µM*	0.0%	-2.3%
Cc1ccc(CNC(=O)c2cc3c(s2)-c2ccccc2SC3)cc1	?	-9.2%	.
CC1C=CCCOC1c1ccccc1 (stereo not given)	.	.	0.7%[12.9 µM]
Cc1cccc(-c2c3c(=O)n(C)c(=O)n(C)c3cn2-c2ccccc2O)c1	-16.7%	-0.4%	12.6µM*
O=C(Nc1ccc([N+](=O)[O-])cc1Cl)c1cc(Cl)ccc1O	12.8%	5.62µM*!	-5.6%
O=[N+]([O-])c1ccc(-c2nc(-c3cccs3)c(-c3cccs3)[nH]2)cc1	31.6µM*	-2.4%	-7.9%
CC(=O)OCC1OC(C#Cc2ccc(F)cc2F)C=CC1OC(C)=O (stereo not given)	.	.	0.2%[12.9 µM]
CCNC(=O)COC(=O)CNC(=O)c1cc(Cl)cc([N+](=O)[O-])c1	7.94µM*	7.94µM*	-3.3%
O=C(Nc1ccccc1C(F)(F)F)c1ccccn1	.	.	-20.6%
Cc1sc(/C=C2\C(=O)ON=C2c2ccccc2)cc1Br	25.1µM*	?	10.6%
COc1ccc(OC)c2c1C(=O)C(Cl)=C(Cl)C2=O	.	.	1.26µM*
COc1ccc(S(=O)(=O)Nc2ccc3c(c2)OCO3)cc1	1.7%	2.4%	-4.8%
Cc1cccc(C(=O)NC(=O)Nc2ccc(-n3nc(C(F)(F)F)cc3C(F)(F)F)cc2)c1	-10.6%	-2.4%	.
Cc1ccccc1-c1nc2cc(NC(=O)COc3ccc(F)cc3)ccc2o1	-1.2%	-2.7%	.
CC[C@H](C)[C@H](NC(=O)[C@H](CCCNC(=N)N)NC(=O)[C@@H](NC(=O)[C@H](CCCNC(=N)N)NC(=O)[C@H](CCCCN)NC(=O)[C@H](CCCNC(=N)N)NC(=O)[C@@H](NC(=O)[C@H](CC(N)=O)NC(=O)[C@@H](N)CS)[C@@H](C)O)[C@@H](C)CC)C(=O)N[C@@H](CCC(N)=O)C(=O)N[C@@H](CCCNC(=N)N)C(=O)NCC(=O)N1CCC[C@H]1C(=O)NCC(=O)N[C@@H](CCCNC(=N)N)C(=O)N[C@@H](C)C(=O)N[C@@H](Cc1ccccc1)C(=O)N[C@H](C(=O)N[C@H](C(=O)N[C@H](C(=O)NCC(=O)N[C@@H](CCCCN)C(=O)O)[C@@H](C)CC)[C@@H](C)O)C(C)C	.	.	-8.7%
CCOC(=O)C1CCCN(C(=S)Nc2ccc(OC)cc2)C1 (stereo not given)	.	.	2.4%
COc1ccc(/C=C/C(=O)Oc2cccc(/C=N/NC(=O)COc3c(C)cccc3C)c2)cc1	15.8µM*	6.9%	4.2%
CNC(=S)N/N=C/c1cn(CCOc2ccccc2OC)c2ccccc12	31.6µM*	-23.2%	-1.0%
CC(C)(C)c1ccc(S(=O)(=O)/C=C\C#N)cc1	23.6%	-8.4%	?
